# Results reported in paper PMC4336329 (PLoS ONE, 2015).
# The whole screen tested about 310,000 compounds, of which about 2,200 (0.71%) showed an effect of 50% or more. Effects have a minus sign here. Many of the other results were omitted from the sample, so strong results are more common in it than they were.
# Molecular target: human ether-à-go-go-related gene (hERG) potassium channel (human, UniProt Q12809)
# Test: primary screen, population patch clamp on CHO cells stably expressing hERG; higher = less effect of the substance
# Chain of human ether-à-go-go-related gene (hERG) potassium channel (Q12809 whole entry, looked up): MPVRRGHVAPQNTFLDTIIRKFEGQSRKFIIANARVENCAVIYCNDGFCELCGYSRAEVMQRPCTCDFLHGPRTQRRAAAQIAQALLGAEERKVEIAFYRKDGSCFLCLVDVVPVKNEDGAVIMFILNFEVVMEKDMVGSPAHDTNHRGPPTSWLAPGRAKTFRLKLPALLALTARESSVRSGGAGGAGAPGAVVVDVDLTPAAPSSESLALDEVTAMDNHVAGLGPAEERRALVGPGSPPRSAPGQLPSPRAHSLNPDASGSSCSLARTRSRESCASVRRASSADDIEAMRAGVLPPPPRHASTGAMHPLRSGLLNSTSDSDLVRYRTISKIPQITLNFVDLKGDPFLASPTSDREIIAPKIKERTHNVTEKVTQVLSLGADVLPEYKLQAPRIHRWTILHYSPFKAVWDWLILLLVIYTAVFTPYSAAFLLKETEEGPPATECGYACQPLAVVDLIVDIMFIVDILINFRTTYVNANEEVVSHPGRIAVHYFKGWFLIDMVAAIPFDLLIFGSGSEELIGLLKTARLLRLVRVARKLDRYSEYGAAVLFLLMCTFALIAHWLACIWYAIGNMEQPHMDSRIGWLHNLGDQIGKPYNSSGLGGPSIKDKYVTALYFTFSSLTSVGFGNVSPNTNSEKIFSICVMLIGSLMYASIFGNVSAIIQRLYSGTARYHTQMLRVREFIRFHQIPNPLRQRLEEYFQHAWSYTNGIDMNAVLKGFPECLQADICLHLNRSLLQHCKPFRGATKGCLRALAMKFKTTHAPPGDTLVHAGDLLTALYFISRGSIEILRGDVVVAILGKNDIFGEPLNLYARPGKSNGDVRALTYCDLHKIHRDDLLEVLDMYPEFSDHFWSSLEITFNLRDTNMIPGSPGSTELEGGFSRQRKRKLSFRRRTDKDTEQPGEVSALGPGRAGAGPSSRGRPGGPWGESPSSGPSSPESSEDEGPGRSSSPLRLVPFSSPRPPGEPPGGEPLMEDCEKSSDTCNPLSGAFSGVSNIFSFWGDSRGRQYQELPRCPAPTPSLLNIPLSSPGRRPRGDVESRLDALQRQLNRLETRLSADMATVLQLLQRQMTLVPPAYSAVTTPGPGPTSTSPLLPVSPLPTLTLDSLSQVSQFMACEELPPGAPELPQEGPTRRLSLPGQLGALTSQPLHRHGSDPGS
row,SMILES,"hERG current change (%, negative = inhibition) at 1uM"
1,COc1cc(C(=S)N2CCC(Cc3ccccc3)CC2)ccc1OCC(N)=O,3.73%
2,O=S(=O)(c1ccccc1)c1nc(-c2ccco2)oc1N1CCCCCC1,11.4%
3,Fc1ccc(NCc2ccccc2F)cc1Cl,-76.5%
4,CCOc1ccc2nc(C)cc(Nc3ccc4c(c3)OCCO4)c2c1.Cl,-47%
5,CCCc1nnc(NC(=O)c2nc(S(=O)(=O)Cc3cccc(C)c3)ncc2Cl)s1,21%
6,CNC(=O)c1cc2c(=O)n3cccc(C)c3nc2n(C(C)C)c1=N,-82.3%
7,Cc1ccc(SCCC(=O)NCCSCc2ccccc2C)cc1,10.1%
8,COCCNC(=O)NC(=O)COC(=O)C1(c2ccc(Cl)cc2)CC1,6.06%
9,CCOC(=O)C1CCN(CC(O)COCc2ccc(Cl)cc2)CC1.Cl (centres unmarked),-58.6%
10,Cc1ccccc1N1C(=O)C(Oc2ccc(Cl)cc2)C1CNCCCOC(C)C (centres unmarked),-3.82%
11,CC1CCCCN1CCCNC(=O)c1nn(C)c2c1CSc1ccccc1-2 (centres unmarked),-23.4%
12,Cc1nc2ccccc2c(=O)n1NC(=O)/C=C/c1ccccc1Cl,-51.1%
13,COCCCNC(=O)CCn1c(=O)c2ccccc2n(CC(=O)Nc2cc(Cl)ccc2C)c1=O,2.79%
14,CCc1ccc(CN2CCN(Cc3ccc(SC)cc3)CC2)cc1.O=C(O)C(=O)O,-27.1%
15,O=Cc1cn(CC(=O)Nc2ccccc2)c2ccccc12,6.4%
16,COc1cc(CNC23CC4CC(CC(C4)C2)C3)ccc1OCc1ccccc1.Cl,1.77%
17,COc1ccc(CN2CCN(Cc3cccc4nonc34)CC2CCO)c(C)c1C (centres unmarked),-7.13%
18,CS(=O)(=O)Nc1ccc(C(=O)N2CCN(c3ccccc3F)CC2)cc1,-69.2%
19,CCCNc1c(NS(=O)(=O)c2ccc(C)c(C)c2)c(=O)oc2ccccc12,-6.38%
20,COc1ccc(C)cc1NC(=O)COC(=O)C1CC1,6.74%
21,CC(C)CN1CCC(=O)N([C@H](COc2ccccc2)Cc2ccccc2)CC1,-29.8%

row,SMILES,"hERG current change (%, negative = inhibition) at 1uM"
1,CC(C)(C)NC(=O)CSCc1ccc(Br)cc1,1.24%
2,CCNC(=O)/C(=C/c1cccc([N+](=O)[O-])c1)NC(=O)c1ccc(C)cc1,-17.3%
3,CC(=O)N1CCc2cc(Br)cc(S(=O)(=O)CCC(=O)N3CCN(c4ccccn4)CC3)c21,6.2%
4,O=C(Cn1cnc(S(=O)(=O)N2CCCCC2)c1)Nc1ccc(OC(F)(F)F)cc1,11.7%
5,O=C(CSc1nc2c(sc3ccccc32)c(=O)n1CCO)NCc1ccco1,-1%
6,CCNC(=S)N1CCN(c2ccc([N+](=O)[O-])cc2)CC1,-50.5%
7,COc1ccc(C2(c3cccc(O)c3OC)CCN(C(C)=O)CC2)cc1O,17.8%
8,O=C(C[n+]1cccc(NC(=O)c2ccccc2)c1)c1cccc([N+](=O)[O-])c1.[Br-],-39.6%
9,CC(C)n1c(N)c(C#N)c2ccc([N+](=O)[O-])cc2c1=O,-6.91%
10,CN1C(=O)CC(N2CCN(c3ccc(Cl)c(Cl)c3)CC2)C1=O (centres unmarked),1.54%
11,Cc1ccc2c(c1)c(C)c(C)n2CC(O)Cn1nnc2ccccc21 (centres unmarked),12.4%
12,Cc1c(C(=O)Nc2c(F)cccc2F)sc2ncnc(N3CCN(c4ccccc4)CC3)c12,4.01%
13,O=[N+]([O-])c1ccc(N2CCN(c3cccc(Cl)c3)CC2)cn1,-59.8%
14,O=C(Oc1ccc(C(=S)N2CCOCC2)cc1)c1ccccc1[N+](=O)[O-],21.2%
15,COc1ccc(NC(=O)NCCCN2CCN(c3ccccc3F)CC2)cc1,-5%
16,O=C(CCn1c(=O)sc2ccccc21)Nc1ccon1,4.85%
17,Cc1ccc(CNS(=O)(=O)/C=C/c2ccc3c(c2)OCO3)cc1,-0.964%
18,CCCCCCCN1C(Nc2ccccc2)=NC[C@@H]1C,-55.2%
19,O=C(NCc1cccnc1)c1ccc(CS(=O)(=O)Cc2ccc(Cl)cc2)o1,3.03%
20,CCC(=O)Nc1nc(C)c(C(=O)N2CCCCC2)s1,12.8%
